Experimental data: PubChem BioAssay (Tox21)
Calls of active or inactive are those of the source. A call without a number means that no potency is given here. The call rests on the fitted dose curve; in most records, active means well fitted activation curve with a large enough effect in the repeat runs; inconclusive means weak or mixed curves; inactive means flat fitted curve, though single readings scatter.

Assay: A CellTox Green Cytotoxicity Assay to monitor cytotoxicity in HEK293 cells - 0 hour (AID 1224869); further: nearly all actives have a fitted effect of over 50% in size
Conditions: CellTox Green fluorescence; series mostly up to 76.8 µM
Source text: National Center for Advancing Translational Sciences [NCATS]
NIH Chemical Genomics Center [NCGC]
U.S. Environmental Protection Agency [EPA]
National Institutes of Environmental Health Sciences [NIEHS]
National Toxicology Program [NTP]
Cell-based models are critical for drug discovery. Determining the natural cytotoxic effects resulting from test compounds is an essential research activity. A CellTox Green Cytotoxicity Assay to monitor cytotoxicity in real time of continues cell culture during 40 hours of the compound treatment was used to screen Tox21 10K library compounds in Hek293 cells. CellTox Green Cytotoxicity Assay is a nonlytic, homogeneous, biofluorescent method to measure cytotoxicity in cell culture after experimental manipulation. The assay system uses a proprietary asymmetric cyanine dye that is excluded from viable cells but preferentially stains the dead cell's DNA. […] Viable cells produce no appreciable increases in fluorescence. Therefore, the fluorescence signal produced by the binding interaction with dead cell DNA is proportional to cytotoxicity.
The mixture of Hek293 cell suspension and reagents were dispensed at 600cells/6 ul/well in 1536-well tissue culture treated black solid bottom plates using a Multidrop dispenser. After the assay plates were incubated at a 37 C/5% CO2 incubator for 5 hours, 23 nL of compounds dissolved in DMSO, positive and negative controls was transferred to the assay plate by a pintool work station. The plates were incubated at 37 C for 40 hours. The fluorescence intensity were measured at 0h, 8h, 16h, 24h, 32h and 40h time points using ViewLux plate reader during compound treatment.

Question: Which Potency does the source give for `CCC[CH2][Sn]([CH2]CCC)([O]C(C)=O)[O]C(C)=O` here?
Answer: inactive

Question: For `CC(=O)[O][Pb]([c]1ccccc1)([c]1ccccc1)[c]1ccccc1`, which Potency is on record?
Answer: inactive

Question: With `CC(C)N(C(=O)CCl)c1ccccc1` as the compound, how does the Potency read?
Answer: inactive

Question: For `COc1ccc2c(c1OC)C(=O)O[C@@H]2[C@H]1c2cc3c(cc2CCN1C)OCO3`, which Potency is on record?
Answer: inactive

Question: For `CC1CCCC1`, which Potency is on record?
Answer: inactive

Question: Which Potency does the source give for `CC[C@]1(O)CC[C@H]2[C@@H]3CCC4=CCCC[C@@H]4[C@H]3CC[C@@]21C` here?
Answer: inactive

Question: For `CC(=O)[O-].CC(=O)[O-].O.O.[Zn+2]`, which Potency is on record?
Answer: inactive

Question: With `COc1ccc(Cc2nccc3cc(OC)c(OC)cc23)cc1OC` as the compound, how does the Potency read?
Answer: inactive

Question: With `ClSC(Cl)(Cl)Cl` as the compound, how does the Potency read?
Answer: inactive

Question: For `N#CCCl`, which Potency is on record?
Answer: inactive

Question: With `O=S1OCC2C(CO1)C1(Cl)C(Cl)=C(Cl)C2(Cl)C1(Cl)Cl` (stereo not given) as the compound, how does the Potency read?
Answer: inactive

Question: For `N#Cc1c2ccccc2cc2ccccc12`, which Potency is on record?
Answer: inactive

Question: Which Potency does the source give for `CCC1COC(Cn2cncn2)(c2ccc(Cl)cc2Cl)O1` (stereo not given) here?
Answer: inactive

Question: For `COP(=S)(OC)Oc1ccc([N+](=O)[O-])c(C)c1`, which Potency is on record?
Answer: inactive

Question: With `Oc1ccc2[nH]cc(CCCCN3CC=C(c4ccccc4)CC3)c2c1` as the compound, how does the Potency read?
Answer: inactive

Question: With `C[C@@H]1CC2=CC(=O)CC[C@@H]2[C@H]2CC[C@@]3(C)[C@@H](CC[C@]3(C)O)[C@@H]21` as the compound, how does the Potency read?
Answer: inactive

Question: With `N#CC(C#N)=NNc1cccc(Cl)c1` as the compound, how does the Potency read?
Answer: inactive

Question: Which Potency does the source give for `CN(C)c1ccc(N)cc1` here?
Answer: inactive

Question: Which Potency does the source give for `Oc1ccc([C@H]2CNCc3c2ccc(O)c3O)cc1O` here?
Answer: inactive

Question: Which Potency does the source give for `COC(=O)C(C)N(C(=O)c1ccco1)c1c(C)cccc1C` (stereo not given) here?
Answer: inactive

Question: With `O.O.O.O=C([O-])[C@H]([O-])[C@@H]([O-])C(=O)[O-].O=C([O-])[C@H]([O-])[C@@H]([O-])C(=O)[O-].[K+].[K+].[Sb+3].[Sb+3]` as the compound, how does the Potency read?
Answer: inactive

Question: For `[Cl-].[Cl-].[Sn+2]`, which Potency is on record?
Answer: inactive

Question: With `C=C(C)C(=O)[O][Sn]([CH2]CCC)([CH2]CCC)[CH2]CCC` as the compound, how does the Potency read?
Answer: inactive

Question: For `BrCCCBr`, which Potency is on record?
Answer: inactive

Question: Which Potency does the source give for `FC(F)C(F)(F)OCC(Cn1cncn1)c1ccc(Cl)cc1Cl` (stereo not given) here?
Answer: inactive

Question: Which Potency does the source give for `O=c1[nH]c2cc(Cl)ccc2n1C1CCNCC1` here?
Answer: inactive

Question: Which Potency does the source give for `CCCCC/C=C\C/C=C\C/C=C\C/C=C\CCCC(=O)NCC(=O)O` here?
Answer: inactive

Question: For `COC(=O)c1cc(Oc2ccc(Cl)cc2Cl)ccc1[N+](=O)[O-]`, which Potency is on record?
Answer: inactive

Question: For `CCCCN(CCCC)C(=S)[S-].CCCCN(CCCC)C(=S)[S-].[Ni+2]`, which Potency is on record?
Answer: inactive

Question: With `CC(C)NCC(O)c1ccccc1Cl` (stereo not given) as the compound, how does the Potency read?
Answer: inactive

Question: With `Cc1nn(-c2cc(NS(C)(=O)=O)c(Cl)cc2Cl)c(=O)n1C(F)F` as the compound, how does the Potency read?
Answer: inactive

Question: Which Potency does the source give for `N#Cc1ccc(N(CC(N)=O)CC(F)(F)F)cc1C(F)(F)F` here?
Answer: inactive

Question: Which Potency does the source give for `CC1=C2C[C@H]3[C@@H](CC=C4C[C@@H](O)CC[C@@]43C)[C@@H]2CC[C@]12O[C@@H]1C[C@H](C)CN[C@H]1[C@H]2C` here?
Answer: inactive

Question: With `CC(C)=CC1C(C(=O)OC(C#N)c2cccc(Oc3ccccc3)c2)C1(C)C` (stereo not given) as the compound, how does the Potency read?
Answer: inactive

Question: Which Potency does the source give for `O=C(Nc1ccc(F)cc1F)c1cccnc1Oc1cccc(C(F)(F)F)c1` here?
Answer: inactive

Question: Which Potency does the source give for `CCOP(=O)(Sc1ccccc1)Sc1ccccc1` here?
Answer: inactive

Question: With `Clc1ccc(C2(Cn3cncn3)OCCO2)c(Cl)c1` as the compound, how does the Potency read?
Answer: inactive

Question: Which Potency does the source give for `O=C(NC(=O)c1c(F)cccc1F)Nc1ccc(Oc2ccc(C(F)(F)F)cc2Cl)cc1F` here?
Answer: inactive

Question: For `Nc1ccc(N=Nc2ccccc2)cc1`, which Potency is on record?
Answer: inactive

Question: With `CN1CCc2cc(Cl)c(O)cc2[C@H]2c3ccccc3CC[C@@H]21` as the compound, how does the Potency read?
Answer: inactive
